Holding throughout (experiment): DAPPL (digital affinity profiling via proximity ligation, sequencing); 10 mM Tris-HCl pH 7.5, 50 mM NaCl, 1 mM DTT, 4% glycerol, room temperature, 30 min; GST-TFs on glutathione beads, 16-mer random dsDNA library, 0.1% formaldehyde crosslink after washing; high values mean tight binding
One test addresses T1, FEV (Homo sapiens, UniProt Q99581 1-238).
T1 sequence: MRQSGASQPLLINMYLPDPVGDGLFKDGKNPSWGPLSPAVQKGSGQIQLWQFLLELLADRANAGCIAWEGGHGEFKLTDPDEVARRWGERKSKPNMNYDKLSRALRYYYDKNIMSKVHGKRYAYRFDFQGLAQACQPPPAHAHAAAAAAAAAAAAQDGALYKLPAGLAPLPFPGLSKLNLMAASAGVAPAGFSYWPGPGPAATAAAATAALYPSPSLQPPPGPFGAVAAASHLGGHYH
Particulars: protein: recombinant; tags: N-terminal GST; dsDNA, one strand shown. In short, it runs like this:
(§1)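 Sequencing on an Illumina NextSeq500 followed washing, crosslinking with 0.1% formaldehyde, proximity ligation (BsaI/T4 ligase, 1 h, 37 °C) and PCR amplification of pools that had been incubated for 30 min at room temperature with 200 nmole of a random double-stranded 16-mer DNA library in Tris/NaCl/DTT/glycerol buffer. Each pool held DNA-barcoded human transcription factors, expressed in yeast as GST fusions and captured on glutathione beads, plus a tag-only sample. Binding signal is a hexamer's read frequency for a factor divided by its frequency in the tag-only sample.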

The target of a further test is ETV5 (Homo sapiens, UniProt P41161 1-510). Particulars: protein: recombinant; tags: N-terminal GST; dsDNA, one strand shown. In short, it runs like this: as §1
Another test concerns the target HSF1 (Homo sapiens, UniProt Q00613 1-529). Particulars: protein: recombinant; tags: N-terminal GST; chain copies: 3; dsDNA, one strand shown. In a few lines:
as §1

The target in the next test is T2, SPIC (Homo sapiens, UniProt Q8N5J4 1-248).
T2 sequence: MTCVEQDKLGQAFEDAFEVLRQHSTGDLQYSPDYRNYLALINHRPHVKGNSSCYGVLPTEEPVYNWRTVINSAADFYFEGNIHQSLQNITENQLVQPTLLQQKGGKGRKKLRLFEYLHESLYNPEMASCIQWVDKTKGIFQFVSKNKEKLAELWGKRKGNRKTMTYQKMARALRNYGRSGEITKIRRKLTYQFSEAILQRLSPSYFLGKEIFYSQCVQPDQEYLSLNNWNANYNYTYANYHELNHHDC
Particulars: protein: recombinant; tags: N-terminal GST; dsDNA, one strand shown. In short, it runs like this:
as §1

Another test deals with ELF4 (Homo sapiens, UniProt Q99607 1-663). Particulars: protein: recombinant; tags: N-terminal GST; dsDNA, one strand shown. In a few lines: as §1
The next test addresses T3, ELK4 (Homo sapiens, UniProt P28324-2 1-405).
T3 sequence: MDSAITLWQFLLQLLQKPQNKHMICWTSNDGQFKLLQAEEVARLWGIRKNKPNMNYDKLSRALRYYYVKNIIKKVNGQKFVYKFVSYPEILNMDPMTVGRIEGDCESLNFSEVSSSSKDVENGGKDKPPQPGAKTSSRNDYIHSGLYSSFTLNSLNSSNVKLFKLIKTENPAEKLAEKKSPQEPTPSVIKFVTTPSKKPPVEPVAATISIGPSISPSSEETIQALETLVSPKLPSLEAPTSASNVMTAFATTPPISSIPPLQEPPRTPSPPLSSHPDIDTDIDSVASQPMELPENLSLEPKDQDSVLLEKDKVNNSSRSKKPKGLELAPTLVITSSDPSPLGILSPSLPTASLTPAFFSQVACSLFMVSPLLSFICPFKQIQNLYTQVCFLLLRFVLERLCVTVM
Particulars: protein: recombinant; tags: N-terminal GST; dsDNA, one strand shown. In a few lines: as §1

For another test, the target named is T4, ETV2 (Homo sapiens, UniProt O00321 1-342).
T4 sequence: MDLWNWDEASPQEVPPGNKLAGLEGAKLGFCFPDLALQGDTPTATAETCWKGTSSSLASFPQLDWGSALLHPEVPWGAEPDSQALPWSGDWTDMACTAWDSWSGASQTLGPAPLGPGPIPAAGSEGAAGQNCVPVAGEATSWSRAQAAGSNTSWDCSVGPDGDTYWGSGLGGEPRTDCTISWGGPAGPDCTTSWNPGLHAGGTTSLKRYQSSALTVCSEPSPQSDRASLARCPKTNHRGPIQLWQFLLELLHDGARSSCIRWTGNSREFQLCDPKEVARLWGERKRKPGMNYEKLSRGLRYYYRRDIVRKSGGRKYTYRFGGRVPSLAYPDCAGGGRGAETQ
Particulars: protein: recombinant; tags: N-terminal GST; dsDNA, one strand shown. In a few lines:
as §1

Another test addresses T5, ELF3 (Homo sapiens, UniProt P78545 1-371).
T5 sequence: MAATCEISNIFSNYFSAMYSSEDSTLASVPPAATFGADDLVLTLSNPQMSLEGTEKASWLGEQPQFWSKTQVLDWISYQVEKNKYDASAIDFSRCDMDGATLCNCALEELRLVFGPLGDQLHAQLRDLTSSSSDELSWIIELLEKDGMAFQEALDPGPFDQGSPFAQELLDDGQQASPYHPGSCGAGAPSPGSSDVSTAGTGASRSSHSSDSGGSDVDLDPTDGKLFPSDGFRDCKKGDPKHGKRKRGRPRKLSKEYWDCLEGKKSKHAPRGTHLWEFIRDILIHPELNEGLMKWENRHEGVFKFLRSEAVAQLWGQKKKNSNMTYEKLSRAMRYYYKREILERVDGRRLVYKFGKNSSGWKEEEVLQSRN
Particulars: protein: recombinant; tags: N-terminal GST; dsDNA, one strand shown. In short, it runs like this:
as §1

In a further test the target is CRX (Homo sapiens, UniProt O43186 1-299). Particulars: protein: recombinant; tags: N-terminal GST; dsDNA, one strand shown. In short, it runs like this:
as §1

The target of a further test is ETV1 (Homo sapiens, UniProt P50549 1-477). Particulars: protein: recombinant; tags: N-terminal GST; dsDNA, one strand shown. In a few lines: as §1
For a further test, the target named is T6, ERF (Homo sapiens, UniProt P50548 1-548).
T6 sequence: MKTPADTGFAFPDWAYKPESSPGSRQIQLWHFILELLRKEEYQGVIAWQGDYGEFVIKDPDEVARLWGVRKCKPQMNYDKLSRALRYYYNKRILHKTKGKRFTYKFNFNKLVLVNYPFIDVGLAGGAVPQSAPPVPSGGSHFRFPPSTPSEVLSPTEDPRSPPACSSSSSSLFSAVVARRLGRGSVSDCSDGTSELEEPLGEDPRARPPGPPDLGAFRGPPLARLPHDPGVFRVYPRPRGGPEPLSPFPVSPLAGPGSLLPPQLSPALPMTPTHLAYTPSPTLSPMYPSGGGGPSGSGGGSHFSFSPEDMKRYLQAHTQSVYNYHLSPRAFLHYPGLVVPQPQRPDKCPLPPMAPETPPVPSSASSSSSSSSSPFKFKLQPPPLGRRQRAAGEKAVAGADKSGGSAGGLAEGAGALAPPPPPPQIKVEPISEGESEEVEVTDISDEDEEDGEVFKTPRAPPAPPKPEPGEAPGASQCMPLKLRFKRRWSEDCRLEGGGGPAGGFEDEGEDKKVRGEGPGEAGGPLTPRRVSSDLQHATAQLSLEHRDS
Particulars: protein: recombinant; tags: N-terminal GST; dsDNA, one strand shown. In short, it runs like this: as §1

For another test, the target named is T7, ETV3L (Homo sapiens, UniProt Q6ZN32 1-361).
T7 sequence: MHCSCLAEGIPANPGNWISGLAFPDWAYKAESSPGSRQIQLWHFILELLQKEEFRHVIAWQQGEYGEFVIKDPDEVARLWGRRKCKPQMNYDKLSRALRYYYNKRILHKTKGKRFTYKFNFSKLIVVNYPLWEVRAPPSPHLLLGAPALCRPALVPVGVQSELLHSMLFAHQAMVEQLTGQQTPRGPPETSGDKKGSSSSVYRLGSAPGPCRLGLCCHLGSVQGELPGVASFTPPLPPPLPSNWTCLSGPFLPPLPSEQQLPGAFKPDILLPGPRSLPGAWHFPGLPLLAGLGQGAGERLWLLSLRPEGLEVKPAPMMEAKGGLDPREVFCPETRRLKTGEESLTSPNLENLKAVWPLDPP
Particulars: protein: recombinant; tags: N-terminal GST; dsDNA, one strand shown. In a few lines: as §1

Another test has as its target T8, ETS2 (Homo sapiens, UniProt P15036 1-469).
T8 sequence: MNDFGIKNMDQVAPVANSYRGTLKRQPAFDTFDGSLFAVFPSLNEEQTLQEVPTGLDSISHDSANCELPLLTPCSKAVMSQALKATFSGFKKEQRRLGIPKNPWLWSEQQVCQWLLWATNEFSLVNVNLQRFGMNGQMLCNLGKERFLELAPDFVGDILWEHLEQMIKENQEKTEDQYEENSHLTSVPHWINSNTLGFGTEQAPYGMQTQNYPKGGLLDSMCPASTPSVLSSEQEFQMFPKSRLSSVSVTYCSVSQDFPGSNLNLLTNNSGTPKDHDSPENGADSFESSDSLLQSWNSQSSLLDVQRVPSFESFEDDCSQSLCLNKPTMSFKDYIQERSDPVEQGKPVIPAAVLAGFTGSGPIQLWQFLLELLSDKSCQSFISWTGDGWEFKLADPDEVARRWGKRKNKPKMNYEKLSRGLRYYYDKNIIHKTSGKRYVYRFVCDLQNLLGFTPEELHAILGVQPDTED
Particulars: protein: recombinant; tags: N-terminal GST; dsDNA, one strand shown. In a few lines: as §1

The next test addresses T9, SPDEF (Homo sapiens, UniProt O95238 1-335).
T9 sequence: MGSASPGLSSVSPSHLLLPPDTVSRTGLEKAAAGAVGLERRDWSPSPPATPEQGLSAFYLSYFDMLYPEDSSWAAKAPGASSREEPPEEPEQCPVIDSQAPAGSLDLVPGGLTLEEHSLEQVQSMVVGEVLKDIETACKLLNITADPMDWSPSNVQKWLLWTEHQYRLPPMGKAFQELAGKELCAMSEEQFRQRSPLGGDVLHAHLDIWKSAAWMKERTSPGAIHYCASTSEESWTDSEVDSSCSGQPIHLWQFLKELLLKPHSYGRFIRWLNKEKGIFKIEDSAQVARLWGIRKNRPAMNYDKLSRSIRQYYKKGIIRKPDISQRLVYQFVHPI
Particulars: protein: recombinant; tags: N-terminal GST; dsDNA, one strand shown. In a few lines: as §1

Another test addresses T10, ETV7 (Homo sapiens, UniProt Q9Y603 1-341).
T10 sequence: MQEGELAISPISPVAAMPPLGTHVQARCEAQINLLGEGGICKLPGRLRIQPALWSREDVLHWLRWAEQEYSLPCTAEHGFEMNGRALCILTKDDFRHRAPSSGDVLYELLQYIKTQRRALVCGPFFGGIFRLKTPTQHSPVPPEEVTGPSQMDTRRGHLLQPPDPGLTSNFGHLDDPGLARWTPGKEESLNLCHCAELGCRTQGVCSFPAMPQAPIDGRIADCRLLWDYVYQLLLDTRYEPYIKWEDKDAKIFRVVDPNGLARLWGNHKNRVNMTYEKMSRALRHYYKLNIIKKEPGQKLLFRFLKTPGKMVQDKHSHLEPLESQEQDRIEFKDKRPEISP
Particulars: protein: recombinant; tags: N-terminal GST; dsDNA, one strand shown. In a few lines: as §1

In a further test the target is T11, ELF5 (Homo sapiens, UniProt Q9UKW6-2 1-255).
T11 sequence: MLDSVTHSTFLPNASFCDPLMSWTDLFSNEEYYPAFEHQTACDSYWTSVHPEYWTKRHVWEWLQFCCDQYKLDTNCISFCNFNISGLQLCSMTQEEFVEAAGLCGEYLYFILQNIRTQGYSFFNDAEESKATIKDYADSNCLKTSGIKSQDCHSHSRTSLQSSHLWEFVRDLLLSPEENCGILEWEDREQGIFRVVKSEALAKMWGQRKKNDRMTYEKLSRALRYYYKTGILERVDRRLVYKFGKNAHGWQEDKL
Particulars: protein: recombinant; tags: N-terminal GST; dsDNA, one strand shown. In a few lines:
as §1

A further test concerns the target T12, ETV3 (Homo sapiens, UniProt P41162-2 1-143).
T12 sequence: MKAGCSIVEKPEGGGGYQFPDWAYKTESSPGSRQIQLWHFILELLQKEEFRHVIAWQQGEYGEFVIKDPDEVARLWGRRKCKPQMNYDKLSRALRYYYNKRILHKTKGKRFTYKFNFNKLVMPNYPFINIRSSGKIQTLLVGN
Particulars: protein: recombinant; tags: N-terminal GST; dsDNA, one strand shown. In a few lines:
as §1

The target of the next test is ETV6 (Homo sapiens, UniProt P41212 1-452). Particulars: protein: recombinant; tags: N-terminal GST; dsDNA, one strand shown. In a few lines:
as §1

CRX, sequence (O43186 whole entry): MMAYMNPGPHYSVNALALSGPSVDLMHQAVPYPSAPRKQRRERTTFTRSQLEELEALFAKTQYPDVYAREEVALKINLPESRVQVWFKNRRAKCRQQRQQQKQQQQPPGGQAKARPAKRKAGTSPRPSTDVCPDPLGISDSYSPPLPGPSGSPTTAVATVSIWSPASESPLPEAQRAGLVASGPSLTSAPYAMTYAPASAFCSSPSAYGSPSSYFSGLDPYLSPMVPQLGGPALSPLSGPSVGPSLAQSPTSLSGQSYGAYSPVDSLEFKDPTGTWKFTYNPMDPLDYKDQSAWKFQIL
HSF1, sequence (Q00613 whole entry): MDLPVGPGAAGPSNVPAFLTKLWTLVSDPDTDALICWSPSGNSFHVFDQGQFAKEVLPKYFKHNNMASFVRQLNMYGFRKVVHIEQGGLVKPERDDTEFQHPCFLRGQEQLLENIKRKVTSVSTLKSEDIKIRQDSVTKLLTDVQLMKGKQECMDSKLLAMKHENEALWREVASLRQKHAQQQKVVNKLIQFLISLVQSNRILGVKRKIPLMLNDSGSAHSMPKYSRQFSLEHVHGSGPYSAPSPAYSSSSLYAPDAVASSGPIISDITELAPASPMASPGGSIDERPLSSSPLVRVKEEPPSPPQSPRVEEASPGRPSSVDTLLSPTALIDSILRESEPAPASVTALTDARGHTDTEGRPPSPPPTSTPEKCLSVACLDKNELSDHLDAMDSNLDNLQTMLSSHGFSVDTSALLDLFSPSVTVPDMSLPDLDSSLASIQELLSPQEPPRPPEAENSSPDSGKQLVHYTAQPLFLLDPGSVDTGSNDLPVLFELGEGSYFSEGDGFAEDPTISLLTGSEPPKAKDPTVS
ETV5, sequence (P41161 whole entry): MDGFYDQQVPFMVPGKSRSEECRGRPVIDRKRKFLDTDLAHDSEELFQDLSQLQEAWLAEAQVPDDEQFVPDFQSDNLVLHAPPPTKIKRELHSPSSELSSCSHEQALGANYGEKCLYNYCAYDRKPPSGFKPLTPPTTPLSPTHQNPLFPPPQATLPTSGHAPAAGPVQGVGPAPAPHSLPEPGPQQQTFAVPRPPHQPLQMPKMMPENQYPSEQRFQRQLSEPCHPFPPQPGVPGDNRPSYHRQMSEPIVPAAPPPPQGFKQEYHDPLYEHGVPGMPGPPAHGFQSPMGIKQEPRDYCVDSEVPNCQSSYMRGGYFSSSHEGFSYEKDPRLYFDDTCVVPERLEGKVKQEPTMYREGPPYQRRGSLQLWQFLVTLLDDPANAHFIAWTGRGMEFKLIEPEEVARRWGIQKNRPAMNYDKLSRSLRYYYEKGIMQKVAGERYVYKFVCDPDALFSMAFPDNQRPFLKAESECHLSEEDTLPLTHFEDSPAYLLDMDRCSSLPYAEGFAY
ETV6, sequence (P41212 whole entry): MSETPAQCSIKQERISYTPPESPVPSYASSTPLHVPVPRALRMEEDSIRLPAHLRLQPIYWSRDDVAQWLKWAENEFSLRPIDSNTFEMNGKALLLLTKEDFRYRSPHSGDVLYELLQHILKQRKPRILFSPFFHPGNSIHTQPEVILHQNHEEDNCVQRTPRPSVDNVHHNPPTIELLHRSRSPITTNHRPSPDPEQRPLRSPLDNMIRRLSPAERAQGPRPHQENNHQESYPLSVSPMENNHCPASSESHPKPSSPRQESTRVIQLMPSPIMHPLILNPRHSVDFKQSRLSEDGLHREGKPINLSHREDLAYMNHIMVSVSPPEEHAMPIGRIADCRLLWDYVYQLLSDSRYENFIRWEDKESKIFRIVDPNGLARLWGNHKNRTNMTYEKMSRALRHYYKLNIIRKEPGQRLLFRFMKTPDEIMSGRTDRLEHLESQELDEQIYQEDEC
ELF4, sequence (Q99607 whole entry): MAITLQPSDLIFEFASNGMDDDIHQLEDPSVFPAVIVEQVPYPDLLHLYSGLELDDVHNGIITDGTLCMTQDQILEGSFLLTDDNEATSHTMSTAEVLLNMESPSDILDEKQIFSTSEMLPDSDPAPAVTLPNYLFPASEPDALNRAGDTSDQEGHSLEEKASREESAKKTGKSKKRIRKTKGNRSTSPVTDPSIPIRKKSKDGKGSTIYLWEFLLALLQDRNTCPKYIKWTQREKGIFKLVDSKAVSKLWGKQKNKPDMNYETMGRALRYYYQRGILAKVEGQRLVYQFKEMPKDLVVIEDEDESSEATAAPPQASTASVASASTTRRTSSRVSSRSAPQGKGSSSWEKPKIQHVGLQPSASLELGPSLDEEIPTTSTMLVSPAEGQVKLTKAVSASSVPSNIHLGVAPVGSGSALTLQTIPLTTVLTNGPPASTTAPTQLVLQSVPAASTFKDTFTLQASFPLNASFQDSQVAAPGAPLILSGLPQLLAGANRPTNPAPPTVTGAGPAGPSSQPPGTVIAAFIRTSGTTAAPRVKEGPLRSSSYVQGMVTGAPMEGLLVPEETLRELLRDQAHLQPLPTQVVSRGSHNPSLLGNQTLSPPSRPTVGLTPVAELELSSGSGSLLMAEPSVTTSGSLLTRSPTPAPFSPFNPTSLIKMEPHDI
ETV1, sequence (P50549 whole entry): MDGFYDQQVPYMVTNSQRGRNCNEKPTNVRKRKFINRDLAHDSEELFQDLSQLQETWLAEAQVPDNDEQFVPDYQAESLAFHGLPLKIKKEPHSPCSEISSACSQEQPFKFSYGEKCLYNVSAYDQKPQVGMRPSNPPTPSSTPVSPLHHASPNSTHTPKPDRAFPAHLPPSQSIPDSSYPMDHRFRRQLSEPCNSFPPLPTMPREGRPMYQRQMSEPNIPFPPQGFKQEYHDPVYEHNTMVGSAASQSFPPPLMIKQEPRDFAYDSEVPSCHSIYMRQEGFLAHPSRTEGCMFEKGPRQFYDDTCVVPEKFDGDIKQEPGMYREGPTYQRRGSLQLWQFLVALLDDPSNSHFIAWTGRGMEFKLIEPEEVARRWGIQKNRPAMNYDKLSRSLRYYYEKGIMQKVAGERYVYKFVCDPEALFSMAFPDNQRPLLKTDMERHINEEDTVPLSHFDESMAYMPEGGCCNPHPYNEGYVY

Turning to CGGCTC, the binding signal was 1.33 fold enrichment (6-mer frequency, TF over GST control) with FEV; 1.28 fold enrichment (6-mer frequency, TF over GST control) with ETV5; 1.21 fold enrichment (6-mer frequency, TF over GST control) with HSF1; 1.23 fold enrichment (6-mer frequency, TF over GST control) with SPIC; 1.35 fold enrichment (6-mer frequency, TF over GST control) with ELF4; 1.22 fold enrichment (6-mer frequency, TF over GST control) in the test with ELK4. Also, the binding signal with ETV2 was 1.42 fold enrichment (6-mer frequency, TF over GST control); with ELF3, 1.48 fold enrichment (6-mer frequency, TF over GST control); with CRX, 1.26 fold enrichment (6-mer frequency, TF over GST control); in the test with ETV1, 1.29 fold enrichment (6-mer frequency, TF over GST control); with ERF it was 1.36 fold enrichment (6-mer frequency, TF over GST control); with ETV3L, 1.27 fold enrichment (6-mer frequency, TF over GST control). Besides, the binding signal with ETS2 is 1.23 fold enrichment (6-mer frequency, TF over GST control); in the test with SPDEF, 1.42 fold enrichment (6-mer frequency, TF over GST control); in the test with ETV7, 1.25 fold enrichment (6-mer frequency, TF over GST control); in the test with ELF5 it was 1.27 fold enrichment (6-mer frequency, TF over GST control); with ETV3 it was 1.29 fold enrichment (6-mer frequency, TF over GST control); with ETV6, 1.23 fold enrichment (6-mer frequency, TF over GST control).

The record behind these values is PMC7862700, “An all-to-all approach to the identification of sequence-specific readers for epigenetic DNA modifications on cytosine”.
